# Screening results (PubChem)
# Lamin A splicing: qHTS Assay for Modulators of Lamin A Splicing; Potency, µM (doses to about 46.1 µM), usual class: inhibitors; HeLa LMNA splicing GFP/RFP minigene ratio, 48 h; 200,000 tested, 0.01% active; active = well fitted inhibition curve with a large enough effect in the signal ratio, with a control signal flat, not every such curve was filed as active; inconclusive = small, poorly fitted or top-dose-only effect, or effect the other way, or a change in a side signal; the % refers to the signal ratio
#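 S3 HeLa stable clones carrying a lamin A-EGFP splicing minigene plus DsRed2 were seeded at 600 cells/well in Opti-MEM with 2% FBS, pin-dosed and incubated 48 h at 37°C. Acumen cytometry (488 nm) gave the GFP/RFP total-intensity ratio.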
# HTT cytoprotect: qHTS Multiplex Assay to Identify Dual Action Probes in a Cell Model of Huntington: Cytoprotection (ATP). PC12 HTT-Q103 induced, cytoprotection, ATP luminescence, 40 h. Potency, µM (highest dose often 56.4 µM), hits mostly activators. 230,000 tested, 0.14% active. AID 1471, 2008; also: nearly all actives have a fitted effect of over 45% in size
#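 Quantitative HTS on tebufenozide-induced (100 nM) PC12 cells expressing HTTQ103 exon 1–GFP; compounds tested as a concentration series; survival measured via cellular ATP.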
# HTT aggregate: qHTS Multiplex Assay to Identify Dual Action Probes in a Cell Model of Huntington: Aggregate Formation (GFP); Potency, µM (top dose mostly 46.1 µM), actives largely listed as inhibitors; AID 1688, 2009; PC12 HttQ103-GFP aggregates, Acumen cytometry, 40 h; 220,000 tested, 1.1% active; also: nearly all actives have a fitted effect of over 60% in size
#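 Read-out: GFP aggregate count by laser scanning cytometer (488 nm excitation, 500-530 nm emission, 1–25 µm objects >6 SD above background). Cells: PC12, inducible HTTex1-Q103-GFP, 100 nM tebufenozide; compounds titrated.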
# KinaseGlo FLuc: Counterscreen for Luciferase (Kinase-Glo TM) Inhibition | Luciferin 4-monooxygenase (Photuris pensylvanica), Q27757 | Kinase-Glo luciferase, ATP luminescence, 8 min | Potency, µM (series often up to 38.3 µM), actives largely listed as inhibitors | 200,000 tested, 0.28% active | AID 1379, 2008; also: nearly all actives have a fitted effect of over 60% in size
#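 Compound is pinned into ATP-containing buffer (10 uM ATP, imidazole pH 7.2, 7 mM MgCl2). Kinase-Glo luciferase reagent is then added. Light output is recorded following an 8-min room-temperature incubation.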
# ALDH1A1 inh: qHTS Assay for Inhibitors of Aldehyde Dehydrogenase 1 (ALDH1A1); Aldehyde dehydrogenase 1A1 (Homo sapiens), P00352; Purified ALDH1A1, NADH fluorescence, propionaldehyde substrate; Potency, µM (top dose mostly 75.3 µM), hits mostly inhibitors; 220,000 tested, 7.3% active; active = well fitted inhibition curve with a large enough effect, not every such curve was filed as active; inconclusive = small, poorly fitted or top-dose-only effect, or another doubt; inactive = no such curve, though single readings can be large or run the other way
# Target sequence (P00352 whole entry, looked up): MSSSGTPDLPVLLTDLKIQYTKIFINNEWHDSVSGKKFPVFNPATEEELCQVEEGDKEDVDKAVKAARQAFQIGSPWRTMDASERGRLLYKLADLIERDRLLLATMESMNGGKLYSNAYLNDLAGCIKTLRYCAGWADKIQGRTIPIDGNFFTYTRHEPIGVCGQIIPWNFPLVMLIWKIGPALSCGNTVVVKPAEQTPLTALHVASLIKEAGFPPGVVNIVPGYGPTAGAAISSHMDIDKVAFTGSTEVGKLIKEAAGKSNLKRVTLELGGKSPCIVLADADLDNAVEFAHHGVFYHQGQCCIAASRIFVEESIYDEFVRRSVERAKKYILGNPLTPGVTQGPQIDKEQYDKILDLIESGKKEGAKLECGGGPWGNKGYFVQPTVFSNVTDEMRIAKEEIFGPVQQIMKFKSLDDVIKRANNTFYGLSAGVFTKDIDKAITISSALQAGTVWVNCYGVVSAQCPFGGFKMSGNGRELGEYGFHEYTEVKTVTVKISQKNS
# HPGD block: qHTS Assay for Inhibitors of HPGD (15-Hydroxyprostaglandin Dehydrogenase); 15-hydroxyprostaglandin dehydrogenase [NAD(+)] (Homo sapiens), P15428; purified HPGD, NADH fluorescence kinetic, PGE2 substrate; Potency, µM, most hits filed as inhibitors; 150,000 tested, 4.3% active; AID 894, 2007; active = well fitted inhibition curve with a large enough effect, not every such curve was filed as active; inconclusive = small, poorly fitted or top-dose-only effect, or another doubt; inactive = no such curve, though single readings can be large or run the other way
#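 NADH formation kinetics: reaction with 30 uM PGE2 and 1 mM NAD+ (final), 20 nM enzyme, Tris-HCl pH 8 with Tween 20, after 15 min compound preincubation at room temperature. Fluorescence change, last versus first of five reads.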
# Hits are given with their value; n = inactive; u = inconclusive; x = no result given; [ ] = dose if it differs, or a comment. Only some compounds are listed: those with a hit (about 9% of all), similar ones and a draw of the others. Unless noted, calls follow the shape of the dose curve; as a rule, active = well fitted curve in the direction sought with a large enough effect; inconclusive = small, poorly fitted or top-dose-only effect, or another doubt; inactive = no such curve, though single readings can be large; an effect the other way counts as inactive or inconclusive.
SMILES,Lamin A splicing,HTT cytoprotect,HTT aggregate,KinaseGlo FLuc,ALDH1A1 inh,HPGD block
O=c1cc(N2CCc3ccccc3C2)[nH]c(=O)n1-c1ccccc1Cl,n,n[10 µM],n,n,6.3µM,n
CCOCc1nnc(NC(=O)C2c3ccccc3Oc3ccccc32)s1,n,n,n,n,n,x
Cc1cc(C)cc(Oc2nc(-c3ccccc3)cc(C)c2S(C)(=O)=O)c1,u,n,n,n,14µM,u
COc1ccc(Br)cc1CNC(=O)Nc1cccs1,n,n,n,n,u,n
COc1ccc(NC(=O)c2c(C(F)(F)F)nn(C)c2SCc2ccccc2)cc1,n,n,n,n,8.9µM,n
CC(C)(C)c1ccc(OCCCNC2CCCC2)cc1,n,n,n,n,u,x
O=C1N=C(N2CCOCC2)S/C1=C\c1ccc(OS(=O)(=O)c2ccccc2)cc1,x,n[10 µM],n[9.22 µM],n,28µM,x
COc1cccc2c1C(=O)c1c(O)c3c(c(O)c1C2=O)C[C@@](O)(C(=O)CO)C[C@@H]3O[C@@H]1C[C@H](N)[C@H](O)[C@H](C)O1,x,n,x,n,20µM,n
COC(=O)Nc1nc(C)c(C(=O)N(C)C)s1,n,n,n,n,n,n
Cc1cc(C)cc(NC(=O)c2ccc3nc[nH]c3c2)c1,n,n[10 µM],n,n,n,n
Cc1ccc(-c2nc3ccccc3[nH]2)cc1NC(=O)/C=C/c1ccco1,n,n,u,n,12.6µM,n
O=C(CCNC(=O)c1ccccc1Cl)Nc1ccc(Cl)c(C(F)(F)F)c1,n,n[10 µM],n,n,n,22µM
CN1CCCC2(CCCN(Cc3nc(Cc4cccc(C(F)(F)F)c4)no3)C2)C1 (stereo not given),x,n,n,x,n,x
Cc1cc(C)cc(NC(=S)NCc2cccs2)c1,n,n[10 µM],n,n,n,14µM
N#CC(Cc1ccc(O)c(O)c1)C(=O)N1CCc2ccccc21 (stereo not given),u,x,x,n,8.9µM,28µM
CC(=O)NCCOc1ccc2oc3ccccc3c2c1,u,n,n,n,n,n
CCCSC1=C(C#N)C(c2cc(OC)ccc2OC)CC(=O)N1 (stereo not given),n,n[10 µM],n,n,n,22µM
NNC(=O)c1ccc(N2CCCCCC2)c([N+](=O)[O-])c1,n,n,u,n,1.6µM,x
COc1ccc(NC(=S)NNC(=O)c2ccccc2OC(F)F)cc1,n,n,n,n,n,n
COc1cccc(C2NC(=O)NC(O)(C(F)(F)F)C2C(=O)c2cccnc2)c1OC (stereo not given),n,n,n,n,11.2µM,n
COc1cccc(OC)c1C(=O)OCC(=O)NC(=O)NCc1ccccc1,n,n,n,n,n,x
Cc1ccnc2nc(C(=O)NCc3cccs3)nn12,n,n,n,n,n,n
Cc1ccc(C(c2nnnn2C(C)(C)C)N(Cc2ccco2)Cc2cccs2)cc1 (stereo not given),u,n,n,n,n,n
CC(=O)SCC(Cc1ccccc1)C(=O)NCC(=O)OCc1ccccc1 (stereo not given),n,x,x,x,x,x
C=CCn1nnnc1SCC(=O)Nc1cccc(OC)c1,n,n,n,n,n,n
SMILES,Lamin A splicing,HTT cytoprotect,HTT aggregate,KinaseGlo FLuc,ALDH1A1 inh,HPGD block
COC(=O)CSc1nnc(-c2ccc(NS(=O)(=O)c3ccccc3)cc2)o1,n,n,n,n,n,17.8µM
Cc1cc(C)c(NC(=O)c2cnn(C)c2)c(C)c1,n,x,n,n,n,n
Cc1n[nH]c(C)c1Sc1ccccc1[N+](=O)[O-],u,n,n,n,n,x
O=[N+]([O-])c1cccc(C(=S)N2CCN(c3ccccc3F)CC2)c1,u,x,n,n,22µM,x
Cc1ccc(S(=O)(=O)c2c(N)n(/N=C/c3ccco3)c3nc4ccccc4nc23)cc1C,n,n[0.074 µM],n,n,u,u
CCC(C)NC(=O)Cn1cnc2sc(C)cc2c1=O (stereo not given),n,n,n,n,n,n
O=C(NCC(=O)N(Cc1cccs1)C(C(=O)NC1CCCCC1)c1ccco1)c1ccco1 (stereo not given),n,n[10 µM],n,n,22µM,n
Cc1sc2nc(CN3CCCC3)nc(Cl)c2c1C,u,n[10 µM],13µM,n,u,n
CCCCOC(=O)Nc1cccc(C(C)=O)c1,u,n,n,n,n,28µM
